Assay results as given in PubChem BioAssay AID488975 (Johns Hopkins Ion Channel Center, 2010).
The campaign covered roughly 310,000 compounds. About 2,600 (0.84%) were called active.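 How the source made its calls: active means B-score over 3 SD under the library average, and starting fluorescence ratio not unusually high; inactive means the rest.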 This excerpt belongs to a sample that is enriched for actives. The source holds several records for some structures; these can differ, active in one and inactive in another.

biological target: High affinity choline transporter 1 (Homo sapiens) (UniProt Q9GZV3); assay: inhibitors of human choline transporter CHT (AID 488975); conditions: CHT-expressing cells, membrane potential dye, choline response, at 10 µM; stronger effect = lower value;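 on B-score: choline stimulus applied at its EC90 after an EC20 pre-addition; B-score computed on integrated fluorescence ratio after choline addition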
Sequence (Q9GZV3 whole entry, looked up): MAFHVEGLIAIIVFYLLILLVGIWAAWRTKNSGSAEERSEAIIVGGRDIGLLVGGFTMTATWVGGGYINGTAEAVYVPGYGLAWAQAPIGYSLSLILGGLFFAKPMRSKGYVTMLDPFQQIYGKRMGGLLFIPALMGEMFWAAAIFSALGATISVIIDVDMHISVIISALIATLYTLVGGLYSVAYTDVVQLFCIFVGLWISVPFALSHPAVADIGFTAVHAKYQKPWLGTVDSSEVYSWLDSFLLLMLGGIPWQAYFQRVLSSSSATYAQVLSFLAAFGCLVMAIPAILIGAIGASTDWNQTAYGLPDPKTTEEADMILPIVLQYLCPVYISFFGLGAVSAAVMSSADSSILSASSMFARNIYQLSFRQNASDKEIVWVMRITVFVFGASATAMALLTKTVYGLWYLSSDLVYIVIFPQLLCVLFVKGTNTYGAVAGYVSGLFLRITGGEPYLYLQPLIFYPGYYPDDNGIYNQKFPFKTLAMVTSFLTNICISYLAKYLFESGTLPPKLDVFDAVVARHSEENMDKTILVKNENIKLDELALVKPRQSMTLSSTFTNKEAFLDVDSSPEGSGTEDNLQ

| SMILES | B-score | outcome |
| --- | --- | --- |
| COc1ccc(OCC(=O)OCCN(C)C)cc1 | -11 (active) |  |
| COc1cnn(-c2ccc([N+](=O)[O-])cc2)c(=O)c1Cl | inactive |  |
| Cc1cc(C)c(S(=O)(=O)n2cc(C(C)C(N)C(=O)O)c3ccccc32)c(C)c1 (centres undefined) | inactive |  |
| Cc1ccc(-c2csc(NC(=O)C3=COCCO3)n2)cc1C | inactive |  |
| NC(=O)c1ccsc1NC(=O)COC(=O)Cc1n[nH]c(=O)c2ccccc12 | inactive |  |
| O=C(Nn1c(SCc2ccc([N+](=O)[O-])cc2)nc2ccccc2c1=O)c1ccc(F)cc1 | inactive |  |
| O=C(Nc1ncccc1O)c1ccc(C(=O)c2ccccc2)cc1 | inactive |  |
| CC(=O)OCCOCn1cnn2c(=O)c(Br)c(C)nc12 | -5.09 (active) |  |
| CN(CCC#N)c1ncnc2scc(-c3ccccc3)c12 | -6.05 (active) |  |
| CCOc1ccc(S(=O)(=O)Nc2ccc(C(=O)NCCCN3CCCC3=O)cc2)cc1 | inactive |  |
| O=C(/C=C/c1ccc([N+](=O)[O-])o1)NNC(=O)c1ccc(F)cc1 | inactive |  |
| Cc1ccc(C(=O)NNC(=O)C(C)Oc2ccc3ccccc3c2)o1 (centres undefined) | inactive |  |
| Cc1ccccc1-n1nnc2c(=O)oc3ccccc3c21 | -6.25 (active) |  |
| CC1(C)SC2C(NC(=O)COc3ccccc3)C(=O)N2C1C(=O)O (centres undefined) | -6.15 (active) | inactive |
| COc1ccc(Cn2c(=O)sc3ccccc32)cc1OC | -5.56 (active) |  |
| COc1ccc(C(=O)Nc2ccc(CN3CCOCC3)cc2)cc1 | inactive |  |
| CC(C)Oc1ccc(S(=O)(=O)N2CCOCC2)cc1NC(=O)C1CSC2(C)CCC(=O)N12 (centres undefined) | inactive |  |
| CC(=O)Nc1ccc(C(=O)Nc2cccc(S(=O)(=O)NC3=NCCC3)c2)cc1 | inactive |  |
| Cc1ccc(Cn2ccc(NC(=O)c3cc(C(C)C)on3)n2)cc1 | inactive |  |
| O=C(Nc1nonc1-c1ccc(Cl)cc1)c1ccco1 | -5.55 (active) |  |
| COc1cccc(N2CC(NC(=O)c3ccc4ccccc4c3)CC2=O)c1 (centres undefined) | inactive |  |
| Cc1ccc(S(=O)(=O)NCCC(=O)NC2CCN(Cc3ccccc3)CC2)cc1 | inactive |  |
| O=C(NCC1(N2CCCCC2)CCCCC1)c1ccc(NS(=O)(=O)c2ccc(F)cc2)cc1 | inactive |  |
| O=C(c1cccs1)C1C(c2ccc(Br)cc2)NC(=S)NC1(O)C(F)(F)F (centres undefined) | -8.32 (active) |  |
| COc1ccc(S(=O)(=O)N2CCCCC2)cc1NC(=O)c1cc([N+](=O)[O-])ccc1N1CCOCC1 | inactive |  |

| SMILES | B-score | outcome |
| --- | --- | --- |
| C/C(=N\OCC(=O)O)c1ccc(Cl)cc1 | inactive |  |
| O=C(CN1C(=O)NC2(CCCC2)C1=O)OCCOc1ccc(F)cc1 | inactive |  |
| COC(=O)c1ccc(SCc2ccccc2)nc1 | inactive |  |
| COc1ccc(N2CCN(S(=O)(=O)c3cc4c5c(c3)C(C)C(=O)N5CCC4)CC2)cc1 (centres undefined) | inactive |  |
| CC(OC(=O)c1ccc(S(=O)(=O)N2CCOCC2)cc1)c1ccccc1 (centres undefined) | inactive |  |
| CCNC(=O)CC1C(=O)N(c2ccc(F)cc2)C(=O)N1Cc1cccs1 (centres undefined) | inactive |  |
| Cc1ccc2nc(NC(=O)CSc3nc(=O)n(CCCN(C)C)c4c3CCC4)sc2c1 | inactive |  |
| Cc1ccc(OCC(=O)OC(C)CN(C)Cc2ccccc2)cc1 (centres undefined) | inactive |  |
| O=C(Nc1ccc(F)c([N+](=O)[O-])c1)C1CCCO1 (centres undefined) | inactive |  |
| Cc1c2cnn(CC(=O)NCCCN3CC(C)CC(C)C3)c(=O)c2c(C)n1Cc1ccc(Cl)cc1 (centres undefined) | inactive |  |
| CCN(CC)CCn1c2c(c(SCC(=O)Nc3nc4ccccc4s3)nc1=O)CCCC2 | inactive |  |
| O=C(O)c1ccc(S(=O)(=O)N2CCC(Cc3ccccc3)CC2)cc1 | inactive |  |
| CCNC(=O)CC1C(=O)N(c2ccc(F)cc2)C(=O)N1CCc1sccc1C (centres undefined) | -5.75 (active) |  |
| O=S(=O)(Cc1cc(Sc2ccccc2)nc(-c2ccccc2)n1)c1ccccc1 | inactive |  |
| O=C(NCCC1CCCCN1S(=O)(=O)c1ccc(Cl)cc1)C(=O)NCc1ccco1 (centres undefined) | inactive |  |
| N#CC1(NC(=O)COC(=O)CSc2ccc(F)cc2)CCCCC1 | inactive |  |
| CCOC(=O)c1cc(NC(=O)c2cccnc2)ccn1 | inactive |  |
| O=C(NCC(c1cccs1)N1CCOCC1)c1cc(Cl)ccc1[N+](=O)[O-] (centres undefined) | inactive |  |
| O=C(NCc1ccccn1)Nc1ccc(Cl)cc1 | inactive |  |
| CN(c1ccccc1)S(=O)(=O)c1ccc(Cl)c(C(=O)OCC(=O)NCc2ccco2)c1 | inactive |  |
| COc1ccc(C2=NN(C(=O)CSc3nc(=O)n4ccc(C)cc4n3)C(c3ccc(C)cc3)C2)cc1 (centres undefined) | inactive |  |
| CCOC(=O)c1nnn2c3ccccc3c(=O)n(C)c12 | inactive |  |
| COc1ccc(N(CC(=O)N2CCCCCC2)S(=O)(=O)c2ccccc2)cc1 | inactive |  |
| Cc1noc(C)c1CSCC(=O)Nc1ccc(Br)cc1Cl | inactive |  |
| O=C(NCC(c1ccco1)N1CCc2ccccc21)c1cccc(F)c1 (centres undefined) | inactive |  |

| SMILES | B-score | outcome |
| --- | --- | --- |
| CCN1C(=O)[C@H]2[C@@H](c3ccc(SC4CCCCC4)c(OC)c3)N[C@@](Cc3ccccc3)(C(=O)OC)[C@H]2C1=O | inactive |  |
| Cc1[nH]c2ccccc2c1C(=O)CN1CCCC(C)C1 (centres undefined) | -6.04 (active) |  |
| O=S(=O)(NCCCc1ccccc1)c1ccc(Br)cc1 | inactive |  |
| O=C(c1ccc(F)c(S(=O)(=O)N2CCOCC2)c1)N(CCc1ccccc1)Cc1ccccc1 | inactive |  |
| Cc1ccc(CNC(=O)C(=O)c2cn(CC(=O)N3CCCC3)c3ccccc23)cc1 | inactive |  |
| O=C(Cc1ccc(Br)cc1)NCCc1ccccc1 | inactive |  |
| COc1ccc(C(=NN)c2ccc(OC)cc2)cc1 | inactive |  |
| Cc1ccc(S(=O)(=O)NC(C)C(=O)NCc2ccc(Cl)cc2)cc1 (centres undefined) | inactive |  |
| O=C(c1c(F)cccc1Cl)N1CCN(S(=O)(=O)c2ccc3c(c2)OCCCO3)CC1 | -5.01 (active) |  |
| N#Cc1ccc(C(=O)Nc2cccc3cccnc23)c(F)c1 | -5.02 (active) |  |
| CCCCn1c(=O)c(C(C)=O)c(O)c2ccccc21 | inactive |  |
| O=C(Cc1ccc(S(=O)(=O)N2CCOCC2)s1)NCCOc1ccccc1F | inactive |  |
| CC1CCCCN1CCCNC(=O)Cn1ncc2c([nH]c3ccccc32)c1=O (centres undefined) | inactive |  |
| CCN(CC)C(=O)CC(c1ccc2c(c1)OCO2)c1c(OC)cc(OC)c2c(-c3ccccc3)cc(=O)oc12 (centres undefined) | inactive |  |
| Cc1ccc(NC(=O)CN2CCc3ccccc3C2)cc1C | inactive |  |
| COc1cc2ccccc2cc1C(=O)Nc1ccc(S(=O)(=O)Nc2cc(C)on2)cc1 | -5.68 (active) |  |
| CC1(C)S[C@@H]2[C@H](N=CN3CCCCCC3)C(=O)N2[C@H]1C(=O)O | inactive |  |
| CCCc1cc(=O)[nH]c(SCC(=O)c2c(N)n(CC(C)C)c(=O)n(C)c2=O)n1 | inactive |  |
| O=C(Nc1cccc2cccnc12)c1cccc(Cl)c1 | inactive |  |
| Cc1ccc(C)c(OCCC(=O)Nc2cccc(S(=O)(=O)N3CCCC3)c2)c1 | inactive |  |
| COc1ccc(N2CC(NS(=O)(=O)c3ccc4ccccc4c3)CC2=O)cc1 (centres undefined) | inactive |  |
| CC1CN(S(=O)(=O)c2ccc(C(=O)NN3CCN(C)CC3)cc2)CC(C)O1 (centres undefined) | -5.14 (active) |  |
| O=C(O)c1ccc(/C=C2\SC(=S)N(NC(=O)c3ccc(Br)cc3)C2=O)cc1 | -5.15 (active) |  |
| COc1ccc(NC(=O)CSc2nc(N)c(-c3ccccc3)c(=O)[nH]2)cc1 | inactive |  |
| N=c1c2c(-c3ccccc3)c(-c3ccccc3)n(Cc3ccccc3)c2ncn1CCCO | -9.35 (active) |  |

| SMILES | B-score | outcome |
| --- | --- | --- |
| Cc1ccc2nc(Nc3ccccc3)cc(C)c2c1 | -8.75 (active) |  |
| O=C1/C(=C/c2ccc(F)cc2)SC(=S)N1CCCC(=O)N1CCCCC1CCO (centres undefined) | inactive |  |
| Cc1ccccc1-n1c(C)cc(/C=N/NC(=O)c2ccc(CN3CCOCC3)cc2)c1C | -9.28 (active) |  |
| Cc1c(Cl)c([N+](=O)[O-])nn1CC(=O)NCC1CCCO1 (centres undefined) | inactive |  |
| CCN(CC)c1ccc(/C=N/NC(=O)CNC(=O)c2cccnc2)cc1 | inactive |  |
| Cc1ccc(NS(=O)(=O)c2ccc(F)cc2)nc1 | inactive |  |
| Cc1ccc(S(=O)(=O)CCC(=O)Nc2nnc(CC(C)C)s2)cc1 | inactive |  |
| COc1ccc2c(c1)OC(O)(C(F)(F)C(F)F)CC2=O (centres undefined) | -5.18 (active) |  |
| Cc1ccc([C@@H]2CC=C(C(=O)O)[C@H](c3cccc(Cl)c3)N2S(=O)(=O)c2ccc(C)cc2)cc1 | inactive |  |
| CC(NC(=O)c1ccc(N2CCNCC2)c([N+](=O)[O-])c1)C12CC3CC(CC(C3)C1)C2 (centres undefined) | -5.65 (active) |  |
| COCC(=O)Nc1c(C(=O)N2CCCC2)oc2ccccc12 | inactive |  |
| Cn1nnc(NC(=O)CSc2ncn[nH]2)n1 | inactive |  |
| O=C(NCc1cccs1)C1CCN(S(=O)(=O)c2ccc(Cl)cc2)CC1 | inactive |  |
| COc1ccc(-n2nnnc2SCC(=O)c2ccc(OC)c(OC)c2)cc1 | inactive |  |
| COc1ccccc1CCNC(=O)C(=O)NCCC1CCCCN1S(=O)(=O)c1cccs1 (centres undefined) | inactive |  |
| COCCn1cnc2c1c(=O)n(Cc1ccc(Br)cc1)c(=O)n2Cc1ccccc1 | inactive |  |
| O=C(CC(Cc1ccccc1)C(=O)O)NCCc1ccc2c(c1)OCO2 (centres undefined) | inactive |  |
| COc1cccc(CNC(=O)C(=O)NCCC2CCCCN2S(=O)(=O)c2ccc(C)cc2)c1 (centres undefined) | inactive |  |
| CCCCC(=O)Nc1cc(C)c2c(=O)oc3ccccc3c2n1 | inactive |  |
| CCN1CN(Cc2ccccc2)CNC1=S | inactive |  |
| COc1ccc(/C=C(\C#N)C(=O)NCCCn2ccnc2)cc1 | inactive |  |
| O=S(=O)(c1cccc(-c2cn3ccccc3n2)c1)N1CCCC1 | inactive |  |
| O=C(CCNC(=O)c1ccc(Br)cc1)NCCCc1ccccc1 | inactive |  |
